Results filed as inconclusive are left out. Where a call stands in place of a potency, no number is given. The source made the active and inactive calls. Calls follow the shape of the dose curve; as a rule, active = well fitted inhibition curve with a large enough effect; inconclusive = small, poorly fitted or top-dose-only effect; inactive = flat fitted curve, though single readings scatter.
Potency is read from the fitted curve at half-maximal effect.

The subject of this test is Zika virus NS2B-NS3 protease. The test is described as follows: Primary screen GU AMC qHTS for Zika virus inhibitors (AID 1347154). Also: nearly all actives have a fitted effect of over 70% in size. To be noted: Zika NS2B-NS3 unlinked protease, AMC fluorogenic substrate; series mostly up to 54.1 µM. A digest of the protocol: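 Fluorogenic AMC-substrate cleavage by noncovalent NS2B-NS3 protease complex (25 nM, pH 8.0 Tris buffer with Tween 20) followed for 15 minutes at room temperature (~20% conversion). Percent inhibition from ex340/em450 signal change, fitted by 4-parameter Hill equation.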
On the technique in general: Quantitative high-throughput screening tests each substance at several concentrations.
As to `O=C(O)COc1ccccc1`, the Potency entry was “inactive”.

On to `CCOP(=O)(NC(C)C)Oc1ccc(SC)c(C)c1` (centres undefined), for which the Potency entry is “inactive”.

For `COc1ccc(CC2NCCc3cc(OC)c(OC)cc32)cc1OC` (centres undefined), the Potency entry is “inactive”.

Take `c1cc2ccc3cccc4ccc(c1)c2c34`: the Potency is 17.3 µM (active).

Turning to `C=C[C@@H]1CN2CCC1C[C@@H]2[C@@H](O)c1ccnc2ccccc12` (some centres undefined), the Potency result is “inactive”.

For `C[C@]12CCC(=O)C(O)=C1CC[C@@H]1[C@H]3CCC(=O)[C@@]3(C)CC[C@@H]12`, the Potency entry was “inactive”.

Regarding `COCC1(CO)C(=O)C2CCN1CC2` (centres undefined), the Potency result was “inactive”.

On to `O=[N+]([O-])c1cc([N+](=O)[O-])c2ccccc2c1`, for which the Potency entry was “inactive”.

Regarding `Clc1ccccc1C(c1ccccc1)(c1ccccc1)n1cccn1`, the Potency result was “inactive”.

With `COc1cccc2c1[C@]13CCN(CC4CC4)[C@H](C2)[C@]1(OC)CCC(=O)C3`, the Potency result was “inactive”.

As for `CCC(=O)OC1CCC2C3CCC4=CC(=O)CC[C@@]4(C)C3CC[C@]12C` (some centres undefined), the Potency result was “inactive”.

Turning to `COc1nn(CSP(=S)(OC)OC)c(=O)s1`, the Potency result was “inactive”.

As for `C[C@@H]1[C@H](O)[C@@H](C)C=CC=CCCC=CC=CC=CC=C[C@H](O[C@H]2O[C@@H](C)[C@H](O)[C@@H](N)[C@@H]2O)CC2O[C@](O)(C[C@@H](O)[C@H](O)CC[C@@H](O)C[C@@H](O)C[C@@H](O)CC(=O)O[C@H]1C)C[C@H](O)[C@H]2C(=O)O`, the Potency entry is “inactive”.

For `C[C@]12COC(=O)C[C@@H]1CC[C@@H]1[C@H]2CC[C@@]2(C)[C@H]1CC[C@]2(C)O`, the Potency result is “inactive”.

Regarding `O=[N+]([O-])/N=C1\NCCN1Cc1ccc(Cl)nc1`, the Potency result was “inactive”.

On to `CC(C)NCC(O)c1ccc([N+](=O)[O-])cc1` (centres undefined), for which the Potency result is “inactive”.

Turning to `O=S(=O)(CC1CS1)c1ccc(Oc2ccccc2)cc1` (centres undefined), the Potency entry is “inactive”.

As for `CCC(=O)O[C@@H]1C=C2CCC3C(CCC4(C)C3CC[C@@H]4OC(=O)CC)C2CC1` (some centres undefined), the Potency result is “inactive”.

With `C[C@]12CC[C@@H]3[C@@H](CCC4=CC(=O)CC[C@@H]43)[C@@H]1CC[C@@H]2OC(=O)CCc1ccccc1`, the Potency result is “inactive”.

Regarding `O=S(=O)(O)C(F)(F)C(F)(F)C(F)(F)C(F)(F)C(F)(F)C(F)(F)C(F)(F)C(F)(F)F`, the Potency was 11.2 µM (active).

For `CC(C)(C)[C@]1(O)C[C@@H]2OC(=O)C[C@@]23C(=O)O[C@@H]2OC(=O)[C@H](O)C213` (some centres undefined), the Potency result is “inactive”.

For `CCOCCOC(C)=O`, the Potency entry is “inactive”.

For `N=c1c2c(-c3ccccc3)c(-c3ccccc3)n(Cc3ccccc3)c2ncn1C1CCC(O)CC1` (centres undefined), the Potency result is “inactive”.

On to `O=C(Nc1ccccc1-c1ccc(Cl)cc1)c1cccnc1Cl`, for which the Potency entry is “inactive”.

Regarding `CC[C@@H]1[C@@H](C)O[C@@](O)([C@@H](C)[C@H](O)[C@H](C)[C@H]2OC(=O)C=CC=C[C@@H](C)[C@@H]([C@@H](C)[C@@H](O)[C@H](C)[C@@]3(O)C[C@H](O[C@H]4C[C@H](O)[C@H](O)[C@H](C)O4)[C@H](CC)[C@@H](C)O3)OC(=O)C=CC=C[C@@H]2C)C[C@H]1O[C@H]1C[C@H](O)[C@H](O)[C@H](C)O1`, the Potency entry was “inactive”.

`CO/C=C(/C(=O)OC)c1ccccc1Oc1cc(Oc2ccccc2C#N)ncn1`: the Potency result was “inactive”.

As to `O=S(=O)(F)Cc1ccccc1`, the Potency entry is “inactive”.

In the case of `CC(C)N[C@@H]1CCn2c(=O)[nH]c3cccc(c32)[C@@H]1O`, the Potency entry was “inactive”.

Regarding `O=C(Nc1ccncc1)C(=O)c1cn(Cc2ccc(Cl)cc2)c2ccccc12`, the Potency result was “inactive”.

As to `O=c1cccc2n1CC1CNC[C@H]2C1`, the Potency entry was “inactive”.

`COc1cc([C@@H]2c3cc4c(cc3[C@@H](O)C3COC(=O)C32)OCO4)cc(OC)c1O` (some centres undefined): the Potency entry is “inactive”.

`Cc1c(C(=O)c2cccc3ccccc23)c2cccc3c2n1[C@H](CN1CCOCC1)CO3`: the Potency entry is “inactive”.

As for `CC(=O)O[C@@]12CO[C@H]1C[C@H](O)[C@@]1(C)C(=O)[C@H](O)C3=C(C)[C@@H](O)C[C@@](O)([C@@H](OC(=O)c4ccccc4)[C@@H]21)C3(C)C`, the Potency result was “inactive”.

With `CCOC(=O)c1cncn1[C@H](C)c1ccccc1`, the Potency result was “inactive”.
